In PubChem BioAssay (NCATS):
Inconclusive results are not listed. Active and inactive are the calls of the source. Calls follow the shape of the dose curve; as a rule, active = well fitted inhibition curve with a large enough effect; inconclusive = small, poorly fitted or top-dose-only effect; inactive = flat fitted curve, though single readings scatter.

Biological target: Tyrosyl-DNA phosphodiesterase 1 (Homo sapiens) (UniProt Q9NUW8)
Test: Confirmation Assay for Inhibitors of Tyrosyl-DNA Phosphodiesterase (TDP1) (AID 489007); also: nearly all actives have a fitted effect of over 40% in size
Details: recombinant human TDP1 enzymatic activity, dose-response
Text: Human tyrosyl-DNA phosphodiesterase I (Tdp1) is a rational anticancer target because this enzyme is involved in the repair of DNA lesions created by the trapping of human DNA topoisomerase I (Top1) following treatment by anticancer agents such as camptothecins. Recombinant Tdp1 was expressed and purified from E. coli in the laboratory (Anthony et al, Nucleic Acids Research, 2007, Vol. 35, 4474-4484). A Tdp1 DNA substrate bearing a 5' biotin and a 3' phospho-tyrosine was obtained by custom synthesis. This oligonucleotidic DNA substrate was subsequently coupled to a fluorescein isothiocyanate (FITC) group via the free amino group present on the phospho-tyrosine. Tdp1 was screened against the NCGC small molecule library using the AlphaScreen (AS) detection method in which a streptavidin donor AS bead is bound at the 5' end and an anti-FITC AS acceptor bead is bound at the 3' end of the DNA oligonucleotidic substrate. In the presence of Tdp1, the enzyme cleaves the tyrosine-FITC group, leaving a 3' end phosphate on the DNA substrate. This cleavage reaction results in a loss of signal in AS.
This BioAssay is a confirmation of followup compounds from primary TDP1 screen (AID:485290)
NIH Molecular Libraries Probe Production Network [MLPCN]
NIH Chemical Genomics Center [NCGC]
Assay Provider: Yves Pommier and Christophe Marchand, National Cancer Institute
Assay Title: qHTS Assay for Inhibitors of Tyrosyl-DNA Phosphodiesterase (TDP1)
[1] 3 ul of buffer is dispensed in columns 3 & 4 as negative control (no enzyme and maximum signal),
[2] 3 ul of enzyme (1 nM final) is dispensed in columns 1,2, 5-48,
[3] 1 ul of substrate (15 nM final) is dispensed throughout the plate,
[4] 1 ul of AS donor/acceptor bead mix (10 ug/ml final) is dispensed throughout the plate
3 ul of Tdp1 enzyme is dispensed to 1536-well Kalypsys black solid bottom plates. Compounds and controls (23 nl) are transferred via Kalypsys Pin Tool. The plates are incubated for 15 min at room temperature, and then 1 ul of substrate is added to start the reaction. After 5 min incubation at room temperature, 1 ul of AS donor/acceptor bead mix is added and the plates are further incubated for 10 min at room temperature. The detection is then performed on a PerkinElmer Envision reader.
Potency is read from the fitted curve at half-maximal effect.

Tyrosyl-DNA phosphodiesterase 1 (Homo sapiens), sequence (Q9NUW8 whole entry, looked up): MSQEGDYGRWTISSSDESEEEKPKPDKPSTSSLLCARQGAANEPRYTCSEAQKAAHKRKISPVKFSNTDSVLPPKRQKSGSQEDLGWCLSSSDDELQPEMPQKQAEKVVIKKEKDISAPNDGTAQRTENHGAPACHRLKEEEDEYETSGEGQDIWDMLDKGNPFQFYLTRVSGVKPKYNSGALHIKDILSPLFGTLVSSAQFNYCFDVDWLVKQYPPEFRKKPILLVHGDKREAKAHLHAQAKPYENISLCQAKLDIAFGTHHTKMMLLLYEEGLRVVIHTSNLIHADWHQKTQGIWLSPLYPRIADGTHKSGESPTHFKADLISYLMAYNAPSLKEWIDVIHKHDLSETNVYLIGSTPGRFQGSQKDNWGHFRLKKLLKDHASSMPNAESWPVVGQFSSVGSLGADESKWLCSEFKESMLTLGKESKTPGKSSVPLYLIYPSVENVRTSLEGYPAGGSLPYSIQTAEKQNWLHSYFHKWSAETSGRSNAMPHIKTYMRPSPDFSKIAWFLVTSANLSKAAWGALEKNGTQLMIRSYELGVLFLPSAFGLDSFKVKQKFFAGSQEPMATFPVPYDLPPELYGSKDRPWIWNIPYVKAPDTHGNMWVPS

Potency, active:
Cc1cc(C=O)c(C)n1-c1ccc(Cl)c(C(=O)O)c1 1.12 µM, O=C(CSc1nc(NS(=O)(=O)c2ccccc2)cc(=O)[nH]1)Nc1ccc(Cl)cc1 22.4 µM, Cc1ccc(-c2nc3c(c(SCC(=O)Nc4cccc(C(=O)O)c4)n2)Cc2cccc(C)c2O3)cc1 4.08 µM, Cc1cc(C=O)c(C)n1-c1cccc(C(=O)O)c1 7.94 µM, Cc1nn(Cc2ccc(F)cc2)c(C)c1NC(=O)c1cc2ncc(Br)cn2n1 44.7 µM, COc1ccc(/C=N/N=C2/NC(=O)C(CC(=O)O)S2)cc1OCc1ccc(Cl)cc1Cl (stereo not given) 39.8 µM, O=c1c2nc(Br)n([C@@H]3O[C@@H]4CO[P@@](O)(=S)O[C@H]4[C@H]3O)c2nc2[nH]c(-c3ccccc3)cn12 12.6 µM, Cc1c(-c2ccc(Cl)cc2)oc(=O)c2c(N)n(-c3ccccc3)nc12 25.1 µM, Cc1cc(N2C(=O)C3C4C=CC(C4)C3C2=O)ccc1NC(=O)c1cccs1 (stereo not given) 70.8 µM, Cc1ccc(Oc2cc(-n3nc(C)cc3C)ncn2)cc1 112 µM, Cc1ccc(CSc2nnc(SCC(=O)N/N=C/c3c[nH]c4ccccc34)s2)cc1 5.62 µM, O=C1c2ccccc2-c2onc3ccc(NCc4ccco4)c1c23 7.08 µM, CO/N=C(/C(=O)N[C@H]1C(=O)N2C(C(=O)O)=C(COC(C)=O)CSC12)c1csc(N)n1 (stereo not given in full) 8.91 µM, O=C(O)c1ccc(CSc2n[nH]c(-c3ccco3)n2)cc1 39.8 µM, CCOC(=O)N1CCC(N2Cc3cccc(C(=O)NCc4ccc5c(c4)OCO5)c3C2=O)CC1 15.8 µM, O=C(O)C1C2C=CC3(O2)C1C(=O)N1c2ccccc2C2OCCC2C13 (stereo not given) 35.5 µM, O=C(O)/C=C/c1ccc([N+](=O)[O-])o1 50.1 µM, CCn1c(SCc2nc3sc(C(=O)O)c(C)c3c(=O)[nH]2)nc2ccccc21 3.16 µM, CC(=O)Nc1ccc2c(COC(=O)CC3Sc4ccccc4NC3=O)cc(=O)oc2c1 (stereo not given) 15.8 µM, O=C(CSc1nc2ccccc2[nH]1)NC1CCCC1 14.1 µM, Cc1nn(-c2ccccc2)c(C)c1S(=O)(=O)O 25.1 µM, Cc1ccc(C(=O)O)cc1-c1ccc(/C=C2\SC(=O)N(CC(=O)Nc3ccccc3)C2=O)o1 6.31 µM, Cc1ccc(S(=O)(=O)N2CCCCC2)cc1C(=O)Nc1ccc(S(=O)(=O)Nc2ncccn2)cc1 14.1 µM, O=C(O)C1C2C=CC(C2)C1C(=O)NCCc1ccncc1 (stereo not given) 100 µM, O=C(COC(=O)c1cc2c(s1)CCC2)Nc1ccc(F)cc1 12.6 µM, Cn1nnnc1SCC(=O)Nc1ccccn1 7.08 µM, CCCn1c(SCC(=O)NC(=O)NCc2ccco2)n[nH]c1=O 25.1 µM, Cc1ccc(/C=C2/C(=O)c3ccc(C(=O)O)cc3C2=O)o1 14.1 µM, COc1ccc(S(=O)(=O)N2Cc3ccccc3CC2C(=O)O)cc1 (stereo not given) 12.6 µM, CCCCC[C@H](O)/C=C/[C@@H]1[C@@H](C/C=C\CCCC(=O)OC)[C@@H](O)C[C@H]1O 25.1 µM, Cc1ccnc(NS(=O)(=O)c2ccc(NC(=O)C3C4C=CC(C4)C3C(=O)O)cc2)n1 (stereo not given) 35.5 µM, Cc1cc(C)c(C#N)c(SCc2ccccc2)n1 112 µM, c1ccc(N2N=C(c3cccs3)CC2c2ccco2)cc1 (stereo not given) 112 µM, O=C(O)C1C2C=CC(CC2)C1C(=O)O (stereo not given) 7.94 µM, Cc1ccc(C)n1-c1ccc(C(=O)O)cc1 0.794 µM, O=C(O)c1ccc(-c2ccc(/C=C3\NC(=O)N(Cc4ccc(Cl)cc4)C3=O)o2)cc1 14.1 µM, O=C(O)c1cccc(-n2cccc2/C=C2/NC(=O)N(Cc3ccccc3F)C2=O)c1 8.91 µM, O=C(O)c1cc(-c2ccc(/C=N/N3C(=O)C4C5C=CC(C6CC56)C4C3=O)o2)ccc1Cl (stereo not given) 31.6 µM, Cc1ccc(CNC(=O)c2ccc(-n3cccc3)cc2)cc1 12.6 µM, Cc1ccc(CNC(=O)CCS(=O)(=O)c2ccc(Br)cc2)cc1 12.6 µM
